From PubChem BioAssay
Rows were chosen to be rich in hits. Some 12% of all compounds tested hit in one or more screens of this group.
G9a block = blocks human histone lysine methyltransferase G9a | Potency, µM (top dose mostly 102 µM), actives largely listed as inhibitors | 350,000 compounds, 8.8% hits | Q96KQ7 | AID 504332 | G9a H3K9 monomethylation, AlphaScreen, 2 h; further: nearly all actives have a fitted effect of over 75% in size
Target sequence (Q96KQ7 913-1193 limits assumed): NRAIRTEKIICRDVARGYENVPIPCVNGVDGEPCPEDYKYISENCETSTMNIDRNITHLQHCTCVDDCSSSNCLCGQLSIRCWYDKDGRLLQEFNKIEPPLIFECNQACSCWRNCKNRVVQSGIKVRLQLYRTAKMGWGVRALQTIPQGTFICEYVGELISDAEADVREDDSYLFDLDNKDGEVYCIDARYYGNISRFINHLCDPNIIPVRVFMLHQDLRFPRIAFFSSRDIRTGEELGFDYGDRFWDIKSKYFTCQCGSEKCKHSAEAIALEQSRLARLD
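G9a (20 nM) was preincubated 15 min with compound, then reacted 2 h at room temperature with 500 nM biotin-H3K9 peptide and 20 µM SAM. Monomethyl-H3K9 detected by AlphaScreen using anti-H3K9me1 antibody.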
HP1b chromo inh = HP1-beta chromodomain-methylated histone interaction inhibition; 390,000 compounds, 0.56% hits; AID 540317; Potency, µM (top dose mostly 114 µM), actives largely listed as inhibitors; AlphaScreen HP1-beta / biotin-H3K9me3 peptide binding; further: nearly all actives have a fitted effect of over 70% in size
Target sequence (P83916 whole entry, looked up): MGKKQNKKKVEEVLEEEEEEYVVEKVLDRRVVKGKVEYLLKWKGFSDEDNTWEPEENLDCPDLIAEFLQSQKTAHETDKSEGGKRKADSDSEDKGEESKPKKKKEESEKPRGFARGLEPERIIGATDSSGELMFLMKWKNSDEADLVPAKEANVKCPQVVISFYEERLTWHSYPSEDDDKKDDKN
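Compound inhibition of the preformed complex between 50 nM HP1-beta and 50 nM biotinylated H3K9me3 peptide was read by AlphaScreen. Buffer was PBS pH 7.4 with 0.01% Tween-20. Incubations ran 30 min at room temperature, with 10 ug/mL donor/acceptor beads.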
Sfp inh = inhibitors of Bacillus subtilis Sfp phosphopantetheinyl transferase; Biochemical Sfp PPTase activity, qHTS; Potency, µM, actives largely listed as inhibitors; 310,000 compounds, 3.5% hits;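 further: the enzyme is Sfp with the accession as filed and its product quenches rhodamine fluorescence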
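Step 1, compound plus 15 nM Sfp-PPTase, 15 min, room temperature. Step 2, add rhodamine-CoA (5 uM) and BHQ-2-YbbR (12.5 uM). Step 3, read 525/598 nm fluorescence at 0 and 30 min.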
BAZ2B inh = BAZ2B (human) inhibition; Potency, µM (doses to about 114 µM), usual class: inhibitors; AlphaScreen BAZ2B-H3K14Ac peptide displacement; Q9UIF8; 360,000 compounds, 4.4% hits; further: nearly all actives have a fitted effect of over 60% in size
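Multi-concentration screen (max 110 uM) measuring displacement of acetylated histone H3 peptide from BAZ2B by AlphaScreen, using 50 nM protein, 50 nM peptide and 10 ug/mL streptavidin donor plus Ni-chelate acceptor beads.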
JMJD2A Tudor inh = inhibitors of human JMJD2A Tudor domain | AlphaScreen JMJD2A-Tudor / H3K4me3 peptide binding | Potency, µM (titrated, usually from 114 µM), most hits filed as inhibitors | 390,000 compounds, 4.4% hits | AID 504339; further: nearly all actives have a fitted effect of over 50% in size
Hits are given with their value; . = inactive; ? = inconclusive; / = no result shown; ! = a repeat was not active; [ ] = dose if it differs, or a comment. The call rests on the fitted dose curve; in most records, active means well fitted curve in the direction sought with a large enough effect; inconclusive means small, poorly fitted or top-dose-only effect, or another doubt; inactive means no such curve, though single readings can be large; an effect the other way counts as inactive or inconclusive.

SMILES | G9a block | HP1b chromo inh | Sfp inh | BAZ2B inh | JMJD2A Tudor inh
CCOC(=O)c1ccc(NC(=O)CN(c2ccc(C)cc2)S(=O)(=O)c2c(C)n[nH]c2C)cc1 | .[12.7 µM] | . | . | . | .
O=[N+]([O-])c1ccccc1OCCOCCOc1cccc2cccnc12 | 2µM | ? | ? | 32µM | 20µM
N#C/C(=C\c1ccco1)C(=O)Nc1cccc2ncccc12 | 50.1µM | . | . | . | .
CCn1ccnc1[C@@H]1C[C@H]2CN(Cc3ccccc3OC)C(=O)[C@]23CCCN13 | / | . | . | . | .
O=C(Cn1nc(-c2ccccc2)oc1=O)OCC(=O)c1ccccc1 | / | . | / | / | .
COc1ccccc1-c1nc(NCc2cnc(C)cn2)c2ccccc2n1 | / | / | 50µM | / | /
O=C(NCc1ccco1)/C(=C\c1ccco1)NC(=O)c1ccco1 | 45µM | . | 45µM | . | .
COc1ccc(C2c3c(n(CCc4ccccc4)cnc3=N)Oc3ccc4ccccc4c32)cc1OC (centres undefined) | / | / | / | / | 56.2µM
O=C(CN1C(=O)C2C3C=CC(C3)C2C1=O)OCC(=O)c1ccc([N+](=O)[O-])cc1 (centres undefined) | 39.8µM | . | ? | . | .
COc1cc(C2NCC(c3ccc(Cl)cc3Cl)c3c2[nH]c2ccccc32)cc(OC)c1OC (centres undefined) | . | ? | ? | 35.5µM | 44.7µM
CCN1C(=O)C=CC1=O | 1µM! | / | / | / | /
CC(C)NCC(O)c1ccc(O)c(O)c1 (centres undefined) | 14µM! | . | . | . | .
Brc1ccc(OCCN2CCOCC2)cc1 | 28µM | ? | . | ? | 0.89µM
Cc1ccccc1CS(=O)(=O)Cc1ccc(C(=O)NCc2ccccn2)o1 | .[0.501 µM] | . | . | 50µM | .
Clc1nccc(N2CCN(c3ccccc3Cl)CC2)n1 | / | . | / | / | .
O=C(CCl)Nc1cccc(S(=O)(=O)N2CCCCCC2)c1 | 50µM | . | . | . | .
CCOC(=O)C(NC(=O)CCl)(Nc1sc(C)c(CC)c1C#N)C(F)(F)F (centres undefined) | 25.1µM | . | . | . | .
C1CC1Cc1noc(CN2CCN(C3C4CC5CC(C4)CC3C5)CC2)n1 (centres undefined) | . | . | . | . | .
COc1cccc(CN(C)CC(=O)Nc2cccc(S(=O)(=O)N(C)c3ccccc3)c2)c1OC | / | . | / | / | .
COCCn1c(-c2cccs2)csc1=Nc1cccnc1 | ? | . | ? | 44.7µM | ?
c1ccc(CNc2ccc3ccccc3n2)nc1 | . | . | . | . | 8.9µM
CCCCc1ccc(C2C3=C(CC(C)(C)CC3=O)NC3=C2C(=O)c2ccccc23)cc1 (centres undefined) | ? | ? | . | ? | ?
CCc1ccc(S(=O)(=O)Nc2ccc(-c3ccc(N4CCCCCC4)nn3)cc2)cc1 | . | . | / | . | .
O=C1c2ccccc2C(=O)C1Cc1cccc2ccccc12 | 50µM | . | . | ? | ?
Brc1cccc(-c2nnc3sc(CNCc4ccco4)cn23)c1 | 45µM | . | . | . | .
SMILES | G9a block | HP1b chromo inh | Sfp inh | BAZ2B inh | JMJD2A Tudor inh
Cn1nnnc1SCCNCc1cccc2ccccc12 | 50.1µM | . | . | . | .
O=C(CSc1ccc(-c2ccco2)nn1)N1CCCCCC1 | ? | . | . | ? | ?
FC(F)(F)c1ccccc1/C=N/N1CCN(Cc2ccccc2)CC1 | 7.1µM | . | . | 40µM | 45µM
CS(=O)(=O)C1=NSC2=NC(=O)/C(=C\c3cccn3-c3ccccc3Cl)C(=N)N21 | 50µM | . | . | 50µM | ?
O=C(CN1C(=O)S/C(=C\c2ccccc2)C1=O)NCCCn1ccnc1 | 35µM | . | . | ? | ?
CN(C)C(=S)Nc1cccc(-c2n[nH]c(=S)o2)c1 | 22µM | . | . | . | ?
Cn1c(O)c(N=NC(=O)Cn2c(C(F)(F)F)nc3ccccc32)c2ccccc21 | . | . | . | . | .
CC(=NNS(=O)(=O)c1cccc([N+](=O)[O-])c1)c1ccc(-n2ccnc2)cc1 | / | . | / | / | .
Oc1[nH]c2ccc(Br)cc2c1N=NC(=S)N1CCOCC1 | 3.5µM | . | . | 45µM | 18µM
Cc1ccc2c(c1)nnn2C1CCN(S(=O)(=O)c2ccc(C(=O)N3C(C)CCCC3C)cc2)CC1 (centres undefined) | 25.1µM | . | . | ? | 50.1µM
Cc1ccccc1NCc1ccccc1O | 40µM | . | ? | 56µM | ?
O=C(COc1ccc(-n2cnnn2)cc1)Nc1ccc(Br)cc1F | / | . | / | / | .
O=C(NCc1ccc(F)cc1)C1CCCN(C(=O)Nc2ccc(F)cc2)C1 (centres undefined) | . | . | . | . | .
CCc1ccc(C(=O)c2cn(CC(=O)Nc3ccc4c(c3)OCO4)c3ccc(Cl)cc3c2=O)cc1 | . | . | / | . | .
FC(F)(F)c1ccccc1NC(=S)Nc1ccccc1 | 50.1µM | . | . | . | .
O=C(CCS(=O)(=O)c1ccccc1Cl)NCc1ccc(F)cc1 | 50.1µM | . | . | . | .
Cc1cccn2c(=O)c(C=C(C#N)C#N)c(N3CCN(c4cccc(Cl)c4)CC3)nc12 | . | . | . | . | .
CCN(CC)CCn1cnc2c([nH]c3cccc(OC)c32)c1=O | . | . | . | . | .
CC1(C)Oc2ccc(C(=O)NN)cc2NC1=O | . | . | . | . | .
COc1cc(OC)c2c(-c3ccccc3)cc(=O)oc2c1C(CCN1CCCC1)c1ccc2c(c1)OCO2 (centres undefined) | . | . | ? | . | ?
Cc1sc(-c2ccccn2)nc1OC(=O)c1ccc(Cl)c(Cl)c1 | 40µM | . | . | . | .
COc1cc(OC)cc(-c2nnc(SCc3ccc(C(=O)O)cc3)o2)c1 | 40µM | . | 50µM | . | .
COc1ccc(CN2C3CCCC2CC(NC(=O)Nc2ccccc2C)C3)cc1 (centres undefined) | . | . | . | . | .
COc1ccc(C)cc1NC(=O)COC(=O)CCC(=O)c1cccs1 | .[12.7 µM] | . | / | . | .
O=C(NC(=S)Nc1ccc(N2CCOCC2)cc1)c1ccc2c(c1)OCCO2 | 10µM | . | . | ? | 20µM
SMILES | G9a block | HP1b chromo inh | Sfp inh | BAZ2B inh | JMJD2A Tudor inh
COc1ccc(OC)c(NC(=O)c2cc3cccc(OC)c3oc2=O)c1 | . | . | / | . | .
CN1CCN(C(=O)Cn2ncc3c4ccccc4n(Cc4ccc(Cl)cc4)c3c2=O)CC1 | . | . | / | . | .
Cc1cc(C)c(/C=C(\C#N)C(N)=S)c(C)c1 | 45µM | . | . | . | .
CCN1CCCC1CNC(=O)c1cc(N)ccc1OC (centres undefined) | / | ? | / | / | 0.79µM
Cc1noc(C)c1C(=O)Nc1ccc(Cl)cc1C(F)(F)F | . | . | . | . | .
CN(CC1CCCO1)S(=O)(=O)c1ccc(C(=O)Nc2ccccc2F)cc1 (centres undefined) | / | . | / | / | .
